# HCV inhibitor = HCV inhibition; AID 651820; Huh7.5.1 HCVcc-Cre infection, luciferase reporter, 44 h; Potency, µM (series often up to 41.8 µM), for the others: at the top dose activity change, negative = inhibition, usual class: inhibitors; hit rate 3.4% among 340,000; note: potency is the fitted concentration of half-maximal effect
#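 Compounds are dispensed onto cells plated 4 h earlier at 1,000 per well, with HCVcc-Cre virus (about 0.5 moi) added next. Following 44 h of culture, luminescent signal is measured for 15 sec after 15 min with substrate at room temperature.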
# HCMV inh = blocks human cytomegalovirus replication. HFF cells, HCMV-luciferase reporter, 72 h; active compounds read low. activity change, negative = inhibition, % at 57.5 µM. hit rate 4.5% among 410,000. AID 1259415; in the data active = activity change below about -60%; inconclusive = no clear call, values can overlap the other calls; inactive = above about -39%
#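 Compounds were evaluated in HFFs infected with an HCMV luciferase reporter virus (MOI 1 PFU/cell). Luciferase in lysates collected 72 h post infection served as the replication measure.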
# VACV mCherry inh = inhibitors of vaccinia virus infection (mCherry reporter signal); hit rate 0.63% among 310,000; Potency, µM (highest dose often 36.5 µM), inactives show top-dose activity change, negative = inhibition, hits mostly inhibitors; Vaccinia virus mCherry reporter infection, fluorescence; calls by dose curve; tested in A549 cells; note: potency is the fitted concentration of half-maximal effect; nearly all actives have a fitted effect of over 35% in size
# Sm TGR inh = blocks Schistosoma mansoni thioredoxin glutathione reductase. purified TGR, DTNB reduction, TNB absorbance 405 nm. Potency, µM (series often up to 114 µM), for inactives: top-dose activity change, negative = inhibition, most hits filed as inhibitors. hit rate 3% among 360,000. AID 485364; note: potency is the fitted concentration of half-maximal effect; nearly all actives have a fitted effect of over 60% in size
#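 TGR 20 nM + NADPH 100 uM (dispensed conc.), cpd preinc 15 min RT; start with NADPH (500 uM addition) then DTNB (15 mM addition). Kinetic TNB absorbance, 405 nm filter. Four-parameter Hill fit across titration.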
# Vaccinia Venus = inhibitors of vaccinia virus (Venus reporter); Vaccinia virus Venus reporter expression, fluorescence; Potency, µM (titrated, usually from 36.5 µM), for inactives: top-dose activity change, negative = inhibition, hits mostly inhibitors; AID 720580; hit rate 0.46% among 330,000; calls by dose curve; tested in A549 cells; note: potency is the fitted concentration of half-maximal effect; nearly all actives have a fitted effect of over 30% in size
# FMDV inh = antivirals against foot and mouth disease virus; hit rate 1.2% among 410,000; AID 1159524; Potency, µM (top dose mostly 57.9 µM), inactives show at the highest dose activity change, negative = inhibition, actives largely listed as inhibitors; FMDV antiviral cell-based qHTS; calls by dose curve; tested in HEK293T cells; note: read-out not given here; potency is the fitted concentration of half-maximal effect; nearly all actives have a fitted effect of over 45% in size
# * marks the source's active call; other numbers are inactive results; i = inactive; ? = inconclusive; · = no result shown; ! = a repeat was not active; [ ] = dose if it differs, or a comment. Shown are actives, neighbours in structure and some others; about 9.3% of the full set was active somewhere. Unless noted, calls come from the whole dose curve; as a rule, active = well fitted curve in the direction sought with a large enough effect; inconclusive = small, poorly fitted or top-dose-only effect, or another doubt; inactive = no such curve, though single readings can be large; an effect the other way counts as inactive or inconclusive. % is set by controls: 0 for no effect and ±100 for the full control effect.
SMILES,HCV inhibitor,HCMV inh,VACV mCherry inh,Sm TGR inh,Vaccinia Venus,FMDV inh
Oc1ccc(N=Nc2ccccc2C(F)(F)F)c2cccnc12,3.2µM*,-97*,?,-22%,?,-7%
OC(c1ccc(F)c(F)c1)c1ncc(-c2ccc(Cl)cc2)[nH]1 (stereo not given),·,-64*,?,·,?,8%
Cc1oc(-c2ccc(C(=O)Nc3cccc(C(F)(F)F)c3)cc2)nc1CSc1ccccc1,·,-98*,?,15%,?,?
O=C(NS(=O)(=O)c1ccc(Cl)cc1)c1ccccc1,12%,3,·,-2%,·,41%
CCN(CC)C(=O)c1ccc2nc3ccccc3nc2c1,-5%,-95*,2.2µM*,8%,?,45%
O=c1ccn(Cc2ccccc2)cc1,34%,-2,2%,6%,-8%,-20%
CC(C)(C)[C@@H]1C=C(C(=O)NCc2ccccc2)O[C@H](OCc2ccc(CO)cc2)C1,36%[8.37 µM],-2,i,-20%,-18%,15%
CCOc1ccccc1C1CC(=O)Nc2cc(OC)c(OC)cc21 (stereo not given),-14%,78,-14%,-1%,-9%,1%
Cc1ccccc1Cn1ccc(NC(=O)CCSc2nc(-c3ccco3)cc(C(F)(F)F)n2)n1,3.2µM*,7,·,-3%,8%,0%
Cc1ccc(-c2nn(-c3ccccc3)cc2C=O)o1,0%,21,i,13µM*,-13%,-14%
COc1cccc(C(=O)Nc2ccc(C(=O)c3ccccc3)cc2)c1,10µM*,?,·,4%,·,-11%
O=C(O)c1nccnc1C(=O)Nc1ccc(S(=O)(=O)N2CCOCC2)cc1,17%,11,i,25µM*,1%,-12%
Cc1nn(Cc2ccccc2Cl)c2sc(C(=O)Nc3ccccc3N3CCOCC3)cc12,13µM*,?,·,7%,·,?
Fc1ccccc1CNc1ccc(Cl)cc1,20%,-27,-19%,8%,-15%,44%
CSCC[C@H](NC(=O)[C@@H]1CSC2c3ccccc3C(=O)N21)C(=O)NC1CCCC1 (stereo not given in full),7%,25,·,-17%,·,-12%
CCCCCCCCN1C(=O)[C@H](CC(=O)N2CCSCC2)C[C@@]2(C(=O)OC)CCCCC=C12,·,31,-16%,·,-11%,-8%
C/C(=N/NC(=O)c1ccc(Cl)cc1Cl)c1cccnc1,9%,·,·,9%,·,41%
CC[C@@H]1C=C(C(=O)O)[C@H](c2ccc3c(c2)OCO3)N1S(=O)(=O)c1ccc(C)cc1,32µM*,36,?,·,-2%,-11%
CC1(C)CC(=O)c2cc(C(=O)N3CCCC(C)(C)C3)c(=O)n(-c3ccccc3)c2C1,2%,-77*,·,-1%,-12%,17%
C=CC1C(N2CCOCC2)C(C)(C)S1(=O)=O (stereo not given),5%,-3,-17%,-3%,-22%,0%
COc1cc2c(cc1NC(=O)c1cccc(Br)c1)CCCC2,7.1µM*,-34,-2%,4%,-24%,-7%
O=C(CCCN1C(=O)C2CCCCN2C1=O)N1CCN(c2ccc([N+](=O)[O-])cc2)CC1 (stereo not given),-28%,?,·,-26%,-25%,-12%
CC(=O)c1cc2c(cc1NC(=O)Cn1nc(-c3ccc(C)cc3)ccc1=O)OCO2,11µM*,-16,?,7%,-4%,-4%
COc1cc(SC)ccc1C(=O)Nc1ccc(C)cc1C,?,47,-10%,-4%,-11%,39%
O=C(CCn1c(=O)c2cccn2c2cccnc21)N1CCN(c2ccc(Cl)cc2)CC1,·,?,-23%,0%,-16%,?
Cc1ccccc1-n1c(SCC(=O)N/N=C/c2c(C)nn(-c3ccccc3)c2C)nc2ccccc2c1=O,?,0,-27%,-1%,?,-23%
Cc1ccccc1Nc1c(-c2ccccn2)nc2ccccn12,?,-98*,·,3%,·,?
COc1ccc(NC(=O)Cn2nnc(C(=O)NCCc3ccccc3)c2N)cc1,-6%,-64*!,-9%,-12%,7%,5%

# Source: PubChem (National Center for Advancing Translational Sciences (NCATS))
